Assay outcomes deposited in PubChem by ICCB-Longwood Screening Facility, Harvard Medical School.
Only some compounds are listed: those with a hit (about 1.4% of all), similar ones and a draw of the others.
Polio RdRp inh – poliovirus RNA polymerase inhibition | P03300 | poliovirus polymerase elongation, fluorescence polarization; hits give low values | % elongation, % (compound at 16.7 µg/mL) | 0.66% of 150,000 active; in the data active = % elongation below about 90%
Mtb MbtI inh – blocks the Mycobacterium tuberculosis siderophore enzyme MbtI; purified MbtI enzyme, fluorescence intensity read-out; inhibition, % (test concentration not listed); 0.89% of 100,000 active; in the data active = inhibition mostly above about 56%, no sharp cut-off; inactive = mostly below about 77%
Target sequence (P9WFX0 whole entry, looked up): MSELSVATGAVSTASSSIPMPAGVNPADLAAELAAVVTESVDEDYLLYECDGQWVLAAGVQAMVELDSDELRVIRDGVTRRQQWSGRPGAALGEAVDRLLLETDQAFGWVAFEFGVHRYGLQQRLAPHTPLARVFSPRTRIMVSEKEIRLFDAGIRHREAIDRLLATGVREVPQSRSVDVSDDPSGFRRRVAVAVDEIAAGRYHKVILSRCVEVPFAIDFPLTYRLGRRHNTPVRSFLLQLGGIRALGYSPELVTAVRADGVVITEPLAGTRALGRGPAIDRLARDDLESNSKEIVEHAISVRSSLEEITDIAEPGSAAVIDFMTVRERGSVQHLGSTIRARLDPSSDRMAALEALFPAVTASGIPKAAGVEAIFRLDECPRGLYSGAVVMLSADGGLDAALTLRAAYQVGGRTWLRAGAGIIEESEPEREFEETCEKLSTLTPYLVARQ
Mtb MenB inh – inhibitors of Mycobacterium tuberculosis MenB enzyme; inhibition, % (concentration not given with the values); 0.43% of 100,000 active; P9WNP5; MenB enzyme assay, absorbance read-out; in the data active = inhibition above about 21%, passing the limit was not always enough
AID504770 – E. coli YBA685 growth inhibition, screen for V. cholerae RctB inhibitors; z-score (no concentration beside the values); E. coli YBA685 rctB-dependent plasmid, OD600 growth, 3 h; hits give low values; 0.27% of 130,000 active; in the data active = z-score below about -2, passing the limit was not always enough
* hit, by the source's call; i = inactive; x = no result shown.

SMILES | Polio RdRp inh | Mtb MbtI inh | Mtb MenB inh | AID504770
O=C(COC(=O)c1ccc2c(c1)NC(=O)CS2)NCc1cccs1 | 11.0* | 10.4 | 7.3 | -0.3
Cc1n[nH]c(=S)n1CC1CCCO1 (configuration not stated) | 103.0 | -6.5 | -16.4 | -0.1
N#Cc1ccc(COC(=O)C2CCCCN2S(=O)(=O)c2cccc3nsnc23)cc1 (configuration not stated) | 42.0* | -1.5 | -3.5 | -0.9
Cc1cccc(-n2c(-c3ccco3)nc3ccccc3c2=O)c1 | 104.0 | 59.0* | -4.8 | -0.3
O=C(CSc1nnc(-c2ccco2)c(-c2ccco2)n1)N1c2ccccc2Sc2ccc(Cl)cc21 | 101.0 | 43.9 | 32.6* | -0.75
c1ccc(OCc2nnc3n2N=C(c2ccccc2)CS3)cc1 | 93.0 | 84.1* | -41.2 | -0.3
CCC(C)CCCCC(=O)NC(CCN)C(=O)NC(C(=O)NC(CCN)C(=O)NC1CCNC(=O)C(C(C)O)NC(=O)C(CCN)NC(=O)C(CCN)NC(=O)C(CC(C)C)NC(=O)C(Cc2ccccc2)NC(=O)C(CCN)NC1=O)C(C)O (configuration not stated) | 99.0 | -13.2 | -11.9 | -5.2*
Cc1ccc2ncc3c(-c4ccccc4)n[nH]c3c2c1 | x | x | x | 0.5
Nn1c(Cc2ccccc2)n[nH]c1=S | 99.0 | 98.9* | -63.9 | -0.2
COc1ccc2c(c1)C(C(C#N)C#N)c1c(nc(N)c(C#N)c1N)O2 (configuration not stated) | 96.0 | 64.3 | -25.0 | -3.05*
Cc1ccc(S(=O)(=O)c2ccc(C)cc2)cc1 | 104.0 | -12.0 | -9.8 | -0.75
O=C(/C=C/c1ccco1)C1C(=O)c2ccccc2C1=O | 105.0 | 68.8* | -72.2 | 1.6
NC(=O)C(c1ccccc1)c1ncc(C(F)(F)F)cc1Cl (configuration not stated) | x | x | x | -2.7*
CCN(CC)/N=N/c1[nH]nc2nc(C)cc(C)c12 | 109.0 | x | -19.4 | -7.55*
CCCCS(=O)(=O)Nc1nccs1 | 99.0 | -3.7 | -15.2 | -0.6
CC(C)(C)Nc1n[nH]c(=S)s1 | 76.0* | 73.5* | -2.7 | 0.05
CCCCNC(=O)CCC(=O)NNc1nc2ccccc2c2nc(-c3ccccc3)nn12 | 106.0 | x | x | x
O=C(COCc1nc2ccccc2s1)Nc1ccc(-c2nnc3n2CCCCC3)cc1 | 89.0* | -0.9 | -22.6 | -0.05
CCc1cc(C(=O)O)c(SSc2sc(CC)cc2C(=O)O)s1 | 76.0* | 102.4* | -19.4 | -0.45
CC(C)(C)c1cc(O)c(O)c(Br)c1 | 98.0 | 101.3* | 23.1 | 0.1
Cc1ccc(N2CCN(C(=O)Nc3cn(CC(C)C)c(=O)c4ccccc34)CC2)c(C)c1 | 68.0* | x | x | x
NC1CCN(C(=O)NC2CCCCC2)CC1 | 101.0 | -2.7 | 23.5* | -0.2
Brc1cccc(Nc2nc3nonc3nc2NCc2ccco2)c1 | 105.0 | -23.4 | -21.5 | -0.85
COc1ccc(NC(=O)CC2Sc3ncnn3C2=O)cc1 (configuration not stated) | x | 100.0* | x | -0.3
O=c1[nH]nc(SCc2cccc3ccccc23)c(=O)[nH]1 | 100.0 | 51.2* | -18.8 | 2.8
SMILES | Polio RdRp inh | Mtb MbtI inh | Mtb MenB inh | AID504770
O=C(O)c1cccc(=S)[nH]1 | 106.0 | -5.7 | 1.3 | 0
COCCCn1c(=O)c2ccccc2n(CC(N)=O)c1=O | 101.0 | 58.3 | 27.8* | -0.5
O=C(NC1CCN(Cc2ccccc2)CC1)c1ccc(Cn2c(=O)c3ccccc3n(Cc3ccc(Cl)cc3)c2=O)cc1 | 99.0 | x | x | x
CN1/C(=C\C=N\NC(=O)Cn2cncn2)C(C)(C)c2ccccc21 | 104.0 | -4.1 | -152.6 | -0.2
Cc1oc2ncn(C)c(=O)c2c1C(=O)OCc1ccc(C#N)cc1 | 110.0 | 2.5 | -12.9 | 0.55
Cc1cc(NCCN2CCCCC2)c2ccc3ccccc3c2n1 | 69.0* | i | -1.1 | 1.05
O=C(O)/C=C/c1ccco1 | 101.0 | 24.6 | -10.9 | 0.5
CN(C)S(=O)(=O)c1ccc(/C(O)=C2\C(=O)C(=O)N(Cc3cccnc3)C2c2cccnc2)cc1 (configuration not stated) | 102.0 | 1.5 | 34.4* | 1.2
CCOC(=O)c1c(-c2ccccc2)csc1NC(=O)c1cc(-c2cccc(Cl)c2)on1 | 84.0* | x | x | x
O=c1[nH]c(=S)n(CCc2ccccc2)c2c1CN(CCc1ccccc1)CN2 | 103.0 | -0.3 | 6.7 | -0.25
COCCCNC(=O)CCC(=O)NNc1nc2ccccc2c2nc(C)nn12 | 24.0* | x | x | x
CCc1cc(C(=O)O)c(NC(=O)c2ccc(Br)cc2)s1 | 101.0 | 46.2 | x | 0.55
COc1ccc2c(c1)Cc1sc(NC(=O)c3cccc(Cl)c3)nc1-2 | 63.0* | x | x | x
N#Cc1ccc(/C=N/n2c(-c3ccco3)csc2=Nc2ccccc2)cc1 | 49.0 | -2.5 | -34.5 | 1.25
CCCCn1c(CNC(=O)c2ccco2)nnc1SC(C)C(=O)Nc1sc2c(c1C(=O)OCC)CCC2 (configuration not stated) | 103.0 | -7.3 | -25.4 | 1.4
OCC1CCCN1Cc1ccc(Cl)cc1Cl (configuration not stated) | 103.0 | 3.2 | 10.1 | -0.2
O=C1c2ccccc2C(=O)C1c1ccc(OC(F)F)cc1 | 96.0 | 79.5* | -10.0 | -0.05
CC(N=Cc1c(O)ccc2ccccc12)C12CC3CC(CC(C3)C1)C2 (configuration not stated) | 101.0 | -1.2 | -7.1 | -0.55
O=C(NC1CCN(Cc2ccccc2)CC1)c1ccc(Cn2c(=O)c3ccccc3n(Cc3ccccc3)c2=O)cc1 | 73.0* | x | x | x
N#CC(C#N)=Cc1cc2c(cc1Br)OCO2 | 70.0* | 85.7 | -42.7 | 0.85
CC(C)CNC(=O)c1cc(-c2ccc(F)cc2)no1 | 101.0 | -1.9 | 6.0 | -1.2
COc1ccccc1OCC(=O)Nc1sc2c(c1C#N)CCCC2 | 106.0 | x | -29.3 | -0.4
O=c1[nH]c2ccccc2c(O)c1-c1nc2ccccc2c(=O)[nH]1 | 104.0 | -254.9 | 42.6* | 1.55
O=C(NCc1ccco1)C(c1ccccc1)N(Cc1ccco1)C(=O)Cn1nnc2ccccc21 (configuration not stated) | 102.0 | 1.4 | 34.4* | -0.5
O=c1[nH]nc(SCc2ccccc2)c(=O)[nH]1 | x | 0.8 | x | 0.05
SMILES | Polio RdRp inh | Mtb MbtI inh | Mtb MenB inh | AID504770
Cc1cccc(N2CCN(C(=O)Nc3cn(CC(C)C)c(=O)c4ccccc34)CC2)c1C | 98.0 | x | x | x
COc1ccc(C)cc1NS(=O)(=O)c1ccc(-c2cnc(C3CC3)o2)cc1 | 105.0 | x | x | x
CSC1=C(C#N)C(=O)NC2(CCCCC2)S1 | x | x | x | 1.95
CCN(CC)CCC(=O)c1ccc(OC(C)C)cc1 | 102.0 | 65.5* | -4.2 | -0.8
CCOCCCNC(=O)CCC(=O)NNc1nc2ccccc2c2nc(C)nn12 | 36.0* | x | x | x
CCc1nn(CC(=O)N(CC)Cc2ccccc2)c(=O)c2cc3sccc3n12 | 101.0 | 0.6 | 5.6 | -0.65
CCOC(=O)c1cc(CN2CCOCC2)c(C)o1 | 106.0 | x | 3.6 | -0.35
Fc1ccc(C2=Nn3c(Cc4ccccc4)nnc3SC2)cc1 | 104.0 | -12.4 | x | -0.25
Cc1cc(C(=O)COC(=O)c2ccc3c(c2)NC(=O)CS3)c(C)n1Cc1cccs1 | 104.0 | 17.7 | -22.4 | -0.05
O=c1n(CN2CCOCC2)c2ccccc2n1CN1CCOCC1 | 108.0 | x | -3.3 | -0.5
CCOC(=O)c1c(-c2ccccc2)csc1NC(=O)c1cc(-c2cccc(OC)c2)on1 | 71.0* | x | x | x
COC(=O)c1cc(-c2ccco2)nc2c1cnn2Cc1ccc2c(c1)OCO2 | 71.0* | -28.5 | 3.0 | 0.1
